Source: PubChem BioAssay (several laboratories)
Shown are actives, neighbours in structure and some others; about 4.9% of the full set was active somewhere.
PP1 inh = PP1-alpha phosphatase inhibitors, primary screen, counter-screen for PP5 inhibitor project, biochemical, fluorescence, OMFP substrate, single point; Serine/threonine-protein phosphatase PP1-alpha catalytic subunit (Homo sapiens), P62136; purified PP1alpha; inhibition, % at 6.7 µM; 0.9% of 320,000 active;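 active = inhibition above the mean inhibition of all tested compounds plus 3 SD, computed separately for each screening campaign, cut at about 15% in these data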
PP5 primary = PP5 phosphatase inhibitors, primary screen, biochemical, fluorescence. purified PP5c, OMFP substrate fluorescence. AID 1987, 2009. inhibition, % at 6.7 µM. 0.18% of 320,000 active. Serine/threonine-protein phosphatase 5 (Homo sapiens), P53041;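 active = inhibition above the campaign's mean inhibition across all tested compounds plus 3 SD, cut at about 9.5% in these data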;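 also: 0% = DMSO only and 100% = 100 µM cantharidin control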
Target sequence (P53041 whole entry, looked up): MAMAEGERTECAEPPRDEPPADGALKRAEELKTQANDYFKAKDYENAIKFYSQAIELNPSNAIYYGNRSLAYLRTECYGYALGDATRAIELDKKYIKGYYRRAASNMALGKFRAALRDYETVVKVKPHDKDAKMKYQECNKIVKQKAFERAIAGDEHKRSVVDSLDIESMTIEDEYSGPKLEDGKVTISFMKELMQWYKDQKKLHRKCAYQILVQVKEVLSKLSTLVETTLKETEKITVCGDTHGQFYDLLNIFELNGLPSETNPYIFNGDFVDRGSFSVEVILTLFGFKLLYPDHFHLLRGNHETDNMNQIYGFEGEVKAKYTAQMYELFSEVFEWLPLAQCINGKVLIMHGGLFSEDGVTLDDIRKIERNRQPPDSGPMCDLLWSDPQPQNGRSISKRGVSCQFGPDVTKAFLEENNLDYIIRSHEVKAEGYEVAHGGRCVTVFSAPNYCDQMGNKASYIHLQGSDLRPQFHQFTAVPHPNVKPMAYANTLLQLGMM
Beta cell apopt = inhibitors of cytokine-induced beta cell apoptosis, primary screen, luminescence | AID 435005, 2010 | 0.8% of 300,000 active | INS-1E cytokine-induced death, ATP luminescence, 48 h; percent of positive-control rescue, neutral wells zero | protection from apoptosis, % (no concentration beside the values);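 active = Every replicate reaches about 75%, or at least half do and their mean reaches it too, limit read from the data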;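 also: 0% = cytokine-treated negative control wells and 100% = positive control rescue; higher means more ATP so stronger rescue from cytokine killing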
Mdm2-MdmX inh = inhibitors of human Mdm2-MdmX association, primary screen, cell-based, luminescence, split luciferase, SaOS-2, uHTS; Protein Mdm4 (Homo sapiens) + E3 ubiquitin-protein ligase Mdm2 (Homo sapiens), …; SaOS-2 split-luciferase Mdm2/MdmX complementation; inhibition, % at 8 µM; 3% of 330,000 active; AID 485346, 2010;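 active = inhibition of at least 50% at 8 µM in the primary screen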
CSC inhib = cancer stem cell viability inhibitors, primary screen, luminescence; cancer stem cell-like cells viability; inhibition, % at 7.5 µM; 1.1% of 300,000 active; in the data active = inhibition above about 75%; tested in HMLE shEcad cells
Calb FLC = C. albicans growth inhibition with fluconazole, primary screen, CaCi-2 strain, Alamar Blue fluorescence. C. albicans CaCi-2 (fluconazole-resistant clinical isolate) + fluconazole, 48 h. growth inhibition, % (test concentration not listed). 0.57% of 300,000 active;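 active = growth inhibition above about 58% in most replicates, limit read from the data, passing the limit was not always enough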;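 also: all wells also contain fluconazole at 8 µg/ml as a sub-toxic cotreatment; 0% = median of DMSO wells and 100% = median of geldanamycin control wells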
Numbers without * were called inactive.

`O=C(Cn1c(-c2ccccc2)c[n+]2ccsc12)c1ccc([N+](=O)[O-])cc1` gave PP1 inh -1.4, PP5 primary 2.6, Beta cell apopt 94.3*, Mdm2-MdmX inh -15.4, CSC inhib 21.8 and Calb FLC -11.0.
Screening CC(C)c1ccccc1NC(=O)COc1ccc2c(=O)c(Oc3ccc4ccccc4c3)coc2c1 returned PP1 inh 18.4*, PP5 primary 4.4, Beta cell apopt 8.1, Mdm2-MdmX inh 29.8, CSC inhib 16.3 and Calb FLC 14.5.
`CN1C(=O)/C(=C/c2ccc(OCc3cccc(F)c3)cc2)NC1=S` gave PP1 inh -1.2, PP5 primary -1.5, Beta cell apopt 14.1, Mdm2-MdmX inh 35.9, CSC inhib -4.5 and Calb FLC 1.3.
Screening O=C(Nc1ccc(N2CCN(C(=O)c3ccc(Cl)cc3)CC2)cc1)c1cccnc1 returned PP1 inh -5.0, PP5 primary 1.3, Beta cell apopt 104.0*, Mdm2-MdmX inh 25.0, CSC inhib -0.3 and Calb FLC 1.3.
O=C(Nc1ncc(S(=O)(=O)c2ccc([N+](=O)[O-])cc2)s1)c1cccnc1 was read as PP1 inh -5.3, PP5 primary 1.1, Beta cell apopt -2.0, Mdm2-MdmX inh 7.0, CSC inhib 4.0 and Calb FLC 0.9.
`CN1C(=O)/C(=C\c2ccccc2OCc2ccccc2)SC1=S` gave PP1 inh -2.1, PP5 primary 2.1, Beta cell apopt 3.3, Mdm2-MdmX inh 15.4, CSC inhib 11.1 and Calb FLC 6.1.
`CCCCNC(=O)[C@H]1C[C@H]1[C@@H](O)[C@H](CO)NC(=O)[C@H](COCc1ccccc1)NC(=O)OC(C)(C)C` gave PP1 inh -2.1, PP5 primary 0.8, Beta cell apopt -6.0, Mdm2-MdmX inh -10.6, CSC inhib -15.9 and Calb FLC 10.2.
For O=[N+]([O-])c1ccc(Nc2c3ccccc3nc3ccccc23)cc1 the results were Mdm2-MdmX inh 20.1 and Calb FLC 5.6.
`COc1cccc(NC(=O)NCc2c(-c3ccccc3)noc2C)c1` gave PP1 inh -8.8, PP5 primary -0.2, Beta cell apopt 2.2, Mdm2-MdmX inh 8.1, CSC inhib -2.0 and Calb FLC -1.8.
Screening Cc1cc(C(=O)Nc2ccc(F)cc2)c2ccccc2n1 returned PP1 inh -1.8, PP5 primary -1.2, Beta cell apopt -0.7, Mdm2-MdmX inh -3.3, CSC inhib 2.3 and Calb FLC 9.5.
`O=C(NNc1ccc([N+](=O)[O-])cc1)c1ccccc1Cl` gave PP1 inh 1.4, PP5 primary 1.5, Beta cell apopt -0.6, Mdm2-MdmX inh -3.2, CSC inhib 4.0 and Calb FLC 92.1*.
`Cc1cc(C2(c3ccc(O)c(C)c3)OC(=O)c3ccccc32)ccc1O` gave PP1 inh -1.2, PP5 primary 3.8, Beta cell apopt 6.2, Mdm2-MdmX inh 29.8, CSC inhib 10.1 and Calb FLC 3.4.
CN(C)C(=O)/C(C#N)=C\c1cc(Br)c(Sc2ccc(Cl)cc2)o1 was read as PP1 inh -1.8, PP5 primary 1.7, Beta cell apopt -2.0 and CSC inhib 102.6*.
`COCCCn1c(SCc2ccccc2)nc2cc(OC)c(OC)cc2c1=N` gave PP1 inh -1.0, PP5 primary 8.1, Beta cell apopt 3.1, Mdm2-MdmX inh 18.9, CSC inhib 68.5 and Calb FLC 15.7.
`S=c1[nH]c2cc(Cl)c3cccnc3c2o1` gave PP1 inh -0.6, PP5 primary 0.1, Beta cell apopt -6.7, Mdm2-MdmX inh 12.3, CSC inhib -10.6 and Calb FLC 78.7*.
CCc1cc2cccc(C)c2nc1SCC(=O)c1ccc(NC(C)=O)cc1 was read as PP1 inh -1.9, PP5 primary 5.5, Beta cell apopt 0.5, Mdm2-MdmX inh -5.3, CSC inhib 120.7* and Calb FLC -10.3.
O=C1C=CC(=O)N1CCCCCCN1C(=O)C=CC1=O was read as PP1 inh -4.2, PP5 primary 7.1, Beta cell apopt 65.2 and CSC inhib 102.3*.
CCc1nnc(NC(=O)CN2CCN(Cc3cccc(OC)c3)CC2)s1 was read as PP1 inh -5.1, PP5 primary -2.3, Beta cell apopt 0.9, Mdm2-MdmX inh 15.6, CSC inhib -1.3 and Calb FLC 4.9.
`Cc1ccc(S(=O)(=O)/N=C(/c2ccccc2)N2CCOCC2)c(C)c1` gave PP1 inh -3.2, PP5 primary 1.4, Mdm2-MdmX inh -14.9, CSC inhib -6.7 and Calb FLC 81.2*.
For COc1ccc(NS(=O)(=O)c2cc(C(=O)NNC(=O)c3ccncc3)ccc2OC)c(OC)c1 the results were Beta cell apopt -4.4, Mdm2-MdmX inh 28.4 and CSC inhib -16.3.
For CCc1cc2c(=O)nc3n(c2s1)Cc1ccccc1/C3=C(/O)c1ccc(F)cc1 the results were PP1 inh -1.9, PP5 primary 1.4, Beta cell apopt 7.0, Mdm2-MdmX inh 48.7, CSC inhib 80.7* and Calb FLC 13.5.
For O=C(COc1ccc([N+](=O)[O-])cc1)NCc1cccnc1 the results were PP1 inh -4.1, PP5 primary 1.3, Beta cell apopt -5.8, Mdm2-MdmX inh -1.8, CSC inhib -23.1 and Calb FLC -0.5.
For Cc1cc(N)c2ccccc2n1 the results were PP1 inh -6.2, PP5 primary -0.7, Beta cell apopt 1.7, Mdm2-MdmX inh 5.8, CSC inhib -0.8 and Calb FLC inconclusive.
Cc1c(O)cc2c(c1O)C(=O)CC(c1ccccc1)O2 (configuration not stated) was read as PP1 inh -3.0, PP5 primary 2.6, Beta cell apopt 13.0, Mdm2-MdmX inh -5.3, CSC inhib 76.8* and Calb FLC 9.1.
`COCCn1cnnc1SCC(=O)Nc1cc(OC)c([N+](=O)[O-])cc1C` gave PP1 inh 2.0, PP5 primary -3.2, Beta cell apopt 1.6, Mdm2-MdmX inh -18.0 and Calb FLC 114.0*.
CCCCN1CC[C@H]2C=CC[C@@H](C(=O)Nc3ccc(Cl)c(C(F)(F)F)c3)[C@H]2C1=O was read as PP1 inh 1.0, PP5 primary 5.4, Beta cell apopt 3.6, Mdm2-MdmX inh 5.2, CSC inhib -6.6 and Calb FLC 109.4*.
`c1cc(-c2noc(CC3CCCCC3)n2)ccn1` gave PP1 inh -1.2, PP5 primary 2.2, Beta cell apopt 79.1*, Mdm2-MdmX inh -4.1 and CSC inhib -3.0.
